{
  "source": "PubChem BioAssay AID2315",
  "about": "(National Center for Advancing Translational Sciences (NCATS), 2010)",
  "note": "Out of some 290,000 compounds screened, about 27,000 (9.3%) were called active. The sample holds actives, similar compounds and a random draw of the others, so the mix is not that of the screen. Rule as the data show it: active = inhibition mostly above about 28% (no sharp cut-off); inactive = mostly below about 43%.",
  "data": [
    {"experiment": "A qHTS for Small Molecule Inhibitors of Shiga Toxin; also: 0% is about no effect", "details": "Vero cells, Shiga toxin protein synthesis inhibition reporter; at 38.7 µM, stronger effect = higher value", "values": [
      {"molecule": "COc1cc(C2NC(=O)NC(c3ccccc3)=C2C(C)=O)c(Br)cc1OCC(N)=O", "note": "(stereo unspecified)", "inhibition": "-4.39% (inactive)"},
      {"molecule": "COc1ccccc1N1CCN(C(=O)c2ccc(NC3=NC4CS(=O)(=O)CC4S3)cc2)CC1", "note": "(stereo unspecified)", "inhibition": "-1.81% (inactive)"},
      {"molecule": "O=C(NCCCc1ccccc1)c1cc(COc2c(F)cccc2F)on1", "inhibition": "78.1% (active)"},
      {"molecule": "CCN(CC)S(=O)(=O)c1ccc(C)c(NC(=O)COc2ccc(Br)cc2Cl)c1", "inhibition": "-7.98% (inactive)"},
      {"molecule": "C=CCNc1nc(Nc2ccc(Cl)cc2)nc(OC)n1", "inhibition": "71.3% (active)"},
      {"molecule": "Fc1ccccc1N=C1Nc2cccc3cccc1c23", "inhibition": "59% (active)"},
      {"molecule": "Cc1ccc(S(=O)(=O)N(NC2=NS(=O)(=O)c3ccccc32)C(=O)c2ccccc2)cc1", "inhibition": "-6.05% (inactive)"},
      {"molecule": "Cc1occc1C(=O)NC1CCCN(Cc2ccc(CC(C)C)cc2)C1", "note": "(stereo unspecified)", "inhibition": "-8.21% (inactive)"},
      {"molecule": "CCOc1ccc(N2C(=O)CC(N(O)c3ccccc3)C2=O)cc1", "note": "(stereo unspecified)", "inhibition": "100% (active)"},
      {"molecule": "Clc1ccc(Cc2nnc(-c3cccs3)o2)cc1", "inhibition": "12.1% (inactive)"},
      {"molecule": "CC(OC(=O)c1ccccc1OCc1ccc(Cl)cc1)C(N)=O", "note": "(stereo unspecified)", "inhibition": "-20.8% (inactive)"},
      {"molecule": "CCN(CC)c1ccc(C(=O)NNC(=O)CCc2nc3ccccc3c(=O)[nH]2)cc1", "inhibition": "10.9% (inactive)"},
      {"molecule": "Cc1cc(C)cc(OCC(=O)NC(C)c2ccccc2)c1", "note": "(stereo unspecified)", "inhibition": "16.2% (inactive)"},
      {"molecule": "CC(=O)c1ccc(NC(=O)CSC(=S)N2CCCC2)cc1", "inhibition": "-2.78% (inactive)"},
      {"molecule": "Cc1cc(C)nc(Nc2cc([N+](=O)[O-])ccc2C)n1", "inhibition": "-5.77% (inactive)"},
      {"molecule": "CC(=O)Nc1cccc(-c2csc(Nc3cccc(C)n3)n2)c1", "inhibition": "103% (active)"},
      {"molecule": "CCc1nc(N2CCN(C(C)=O)CC2)c2c3c(sc2n1)CCCC3", "inhibition": "-5.44% (inactive)"},
      {"molecule": "NC(=O)COc1ccccc1C(=O)NC12CC3CC(CC(C3)C1)C2", "inhibition": "-4.22% (inactive)"},
      {"molecule": "Cc1cccc(N(C)C(=O)CN2C(=O)COc3ccc(S(=O)(=O)N4CCCCCC4)cc32)c1", "inhibition": "4.44% (inactive)"},
      {"molecule": "CCOc1ccc(NC(=O)[C@H](C)NC(=O)C2CC(=O)N(c3ccc(OC)cc3)C2)cc1", "note": "(stereo partly specified)", "inhibition": "-4.28% (inactive)"},
      {"molecule": "Cc1cc(OC(C)C(=O)NC2CC(C)(C)NC(C)(C)C2)c2c(C)cc(=O)oc2c1", "note": "(stereo unspecified)", "inhibition": "-4.82% (inactive)"},
      {"molecule": "Cc1cccc(-c2nnc(SCC(=O)O)n2Cc2ccccc2)c1", "inhibition": "-7.35% (inactive)"},
      {"molecule": "O=C(NCc1ccccc1)c1onc(CSc2nc3ccccc3[nH]2)c1C(=O)NCc1ccccc1", "inhibition": "-3.72% (inactive)"},
      {"molecule": "CC(=O)Cn1ncc(N2CCOCC2)c(Br)c1=O", "inhibition": "-5.02% (inactive)"},
      {"molecule": "COc1cc(/C=N/NC(=O)CNC(=O)c2ccncc2)ccc1OC(C)=O", "inhibition": "-3.89% (inactive)"},
      {"molecule": "O=C1CS(=O)CN1c1ccc(Oc2ccccc2)cc1", "note": "(stereo unspecified)", "inhibition": "-11.4% (inactive)"}
    ]}
  ]
}
